Each structure is given as a SMILES string. The campaign covered roughly 1,100 compounds. About 350 (32%) were called active. The list is a sample of the results. Entries with a potency or affinity are not part of this list. Values without a mark were called inactive. How the calls were made is not given here.

Experimental findings from PubChem BioAssay AID652042 (Broad Institute, 2013) are described below.

The experiment in a line: viability loss in CEM21 cells – cell-based, CellTiter-Glo luminescence, cherry-picked, cytotoxicity control for viral fusion inhibitor project, dose response (AID 652042). The note with it: CellTiter-Glo ATP luminescence, 24 h; series mostly up to 35 µM; activity change, negative = cytotoxicity: at the top concentration. (ATP-based viability assays read luminescence as a measure of living cells.)
With `CC(=O)c1c(O)cc2c3c1OC(C)(C)C1CCC(C)(CC31)O2` (centres undefined), the “activity change, negative = cytotoxicity” value was -10.6% (inactive).

Turning to `Cc1nc2ccccc2n1CC(=O)NCc1ccccc1`, the “activity change, negative = cytotoxicity” value was -8.14% (inactive).

Turning to `CCS(=O)(=O)N1Cc2ccccc2CC1C(=O)NC(C)C12CC3CC(CC(C3)C1)C2` (centres undefined), the “activity change, negative = cytotoxicity” value was -11.2% (inactive).

With `CCOC(=O)[C@@H]1[C@H]2COc3cc(OC)ccc3[C@H]2N2C(=O)N(c3cccc(F)c3)C(=O)[C@@]12C`, the “activity change, negative = cytotoxicity” value was -1.64% (inactive).

On to `CCOC(=O)[C@@H]1[C@H]2COc3ccc(Br)cc3[C@@H]2N2C(=O)N(c3ccc(F)cc3)C(=O)[C@@]12C`, for which the “activity change, negative = cytotoxicity” value is -19.4% (inactive).

As to `O=C(C[C@@H]1C[C@H]2c3cc(NC(=O)Nc4ccccc4)ccc3O[C@H]2[C@H](CO)O1)NCc1cccnc1`, the “activity change, negative = cytotoxicity” value was -0.189% (inactive).

`Cc1ccc(S(=O)(=O)N2CCN(S(=O)(=O)c3ccc(C)cc3)C2c2ccccc2)cc1`: the “activity change, negative = cytotoxicity” value is -6.37% (inactive).

In the case of `c1ccc(CSc2nnc([C@@H]3CCCN3)o2)cc1`, the “activity change, negative = cytotoxicity” value was -2.9% (inactive).

Consider `O=C(C1CCCCC1)N1CCCC(c2nc3c(nnn3Cc3ccccc3)c(=O)[nH]2)C1` (centres undefined), for which the “activity change, negative = cytotoxicity” value was -0.473% (inactive).

For `CCN(C[C@H]1N[C@@](CC)(C(=O)OC)[C@H]2C(=O)N(Cc3ccccc3)C(=O)[C@@H]12)S(=O)(=O)c1ccc(C)cc1`, the “activity change, negative = cytotoxicity” value was -12.5% (inactive).

In the case of `CCN(C[C@H]1N[C@@](C)(C(=O)OC)[C@H]2C(=O)N(Cc3ccccc3)C(=O)[C@@H]12)S(=O)(=O)c1ccc(C)cc1`, the “activity change, negative = cytotoxicity” value is -0.762% (inactive).

As for `O=C(c1ccc(Cl)cc1)N1CCCCC(Sc2nnc(-c3ccc4c(c3)OCO4)o2)C1=O` (centres undefined), the “activity change, negative = cytotoxicity” value was -2.73% (inactive).

Regarding `Cc1cc(C)c(S(=O)(=O)N2CCN=C2c2ccccc2)cc1C`, the “activity change, negative = cytotoxicity” value is -9.27% (inactive).

In the case of `c1ccc2c(N3CCCCC3)ncnc2c1`, the “activity change, negative = cytotoxicity” value is -7.9% (inactive).

For the compound `CC(C)[C@H](CN(N=O)[C@@H](Cc1ccccc1)CN(C)N=O)N(CCc1ccccc1)N=O`, the “activity change, negative = cytotoxicity” value was -21.7% (inactive).

Consider `Cc1ccccc1-n1c(=O)c2ccccc2n2cnnc12`, for which the “activity change, negative = cytotoxicity” value was 2.85% (inactive).

As for `COc1ccc(C(=O)NCCc2ccc(Cl)cc2)cc1S(=O)(=O)N1CCCCC1C` (centres undefined), the “activity change, negative = cytotoxicity” value was -24% (inactive).

Regarding `COc1ccc(NC(=O)C(=O)NCC2CCCN2S(=O)(=O)c2cccs2)cc1` (centres undefined), the “activity change, negative = cytotoxicity” value was -23.2% (inactive).

Turning to `O=C(CN(c1cc(C(F)(F)F)ccc1Cl)S(=O)(=O)c1ccccc1)NCc1cccnc1`, the “activity change, negative = cytotoxicity” value was -6.14% (inactive).

Regarding `CC(C)(C)N1C(=O)[C@H]2[C@@H](c3ccc(Br)cc3)N3C(=O)N(c4ccccc4)C(=O)[C@@]3(C)[C@H]2C1=O`, the “activity change, negative = cytotoxicity” value is -1.59% (inactive).

As to `COc1ccc(Nc2ncc(C(=O)N3CCN(c4ccc(F)cc4)CC3)c3ccccc23)cc1`, the “activity change, negative = cytotoxicity” value is -15.8% (inactive).

For the compound `CO[C@H]1CN(C)C(=O)c2cc(NC(=O)c3ccc(F)cc3)ccc2OC[C@H](C)N(C(=O)CN(C)C)C[C@@H]1C`, the “activity change, negative = cytotoxicity” value was -4.43% (inactive).

As for `COc1ccccc1OCC(=O)c1[nH]c(C)c(C(C)=O)c1C`, the “activity change, negative = cytotoxicity” value is -10.2% (inactive).

As for `Cc1cccc2cc3c(N)c(C#N)sc3nc12`, the “activity change, negative = cytotoxicity” value was -1.38% (inactive).

Consider `O=C1CCCc2c1[nH]c1ccc(Cl)cc21`, for which the “activity change, negative = cytotoxicity” value was 6.7% [at 16 µM] (inactive).

Take `O=C(NNS(=O)(=O)c1ccc(F)cc1F)C1Cc2c(ccc3ccccc23)O1` (centres undefined): the “activity change, negative = cytotoxicity” value was -1.4% (inactive).

As for `C[C@@H]1CN([C@H](C)CO)C(=O)c2cc(NC(=O)Nc3ccccc3)ccc2O[C@@H]1CN(C)S(=O)(=O)c1ccccc1`, the “activity change, negative = cytotoxicity” value is -5% (inactive).

With `Cc1ccc(S(=O)(=O)N(C)C[C@H]2Oc3cc(-c4cccc(F)c4)ccc3S(=O)(=O)N([C@H](C)CO)C[C@H]2C)cc1`, the “activity change, negative = cytotoxicity” value is -24.6% (inactive).

On to `C[C@@H]1CN([C@@H](C)CO)S(=O)(=O)c2ccc(-c3ccccc3)cc2O[C@H]1CN(C)S(C)(=O)=O`, for which the “activity change, negative = cytotoxicity” value was -14.9% (inactive).

As for `COc1ccc(S(=O)(=O)Nc2ccc3c(c2)CC(=O)N([C@@H](C)CO)C[C@H](C)[C@H](CN(C)S(=O)(=O)c2ccc(C)cc2)O3)cc1`, the “activity change, negative = cytotoxicity” value was -4.93% (inactive).

In the case of `COc1ccc([C@@H]2[C@@H]3C(=O)N(C(C)(C)C)C(=O)[C@@H]3[C@]3(CC(C)C)C(=O)N(c4cccc(Br)c4)C(=O)N23)cc1`, the “activity change, negative = cytotoxicity” value was 1.72% (inactive).

Turning to `COc1ccc(Cn2nnnc2C(c2cc3cccc(C)c3[nH]c2=O)N2CCOCC2)cc1` (centres undefined), the “activity change, negative = cytotoxicity” value is -2.74% (inactive).

As for `COc1ccc(C(C(=O)NC2CCCC2)N(C(=O)c2ccoc2C)c2ccc(C)cc2)cc1` (centres undefined), the “activity change, negative = cytotoxicity” value is -24% (inactive).

In the case of `O=C(NCc1ccco1)c1ccc(Cn2c(=O)c3ccccc3n(Cc3cccc(F)c3)c2=O)cc1`, the “activity change, negative = cytotoxicity” value was 3.08% (inactive).

Turning to `CCC(=O)N(C)C(c1ccccc1Cl)c1nnnn1-c1c(C)cccc1C` (centres undefined), the “activity change, negative = cytotoxicity” value is -15.6% (inactive).

Regarding `O=C(Nc1ccc(CN2CCS(=O)(=O)CC2)cc1)c1ccc(C(F)(F)F)cc1`, the “activity change, negative = cytotoxicity” value is -21.8% (inactive).

On to `CCCCCCOc1ccc(OC(=O)c2ccncc2)cc1`, for which the “activity change, negative = cytotoxicity” value was -12.3% (inactive).

Consider `C[C@@H]1CNC(=O)c2c(C(=O)N(C)Cc3ccccc3)ncn21`, for which the “activity change, negative = cytotoxicity” value was -18.7% (inactive).

Regarding `O=C1[C@H]2[C@@H](C3CC3)N3C(=O)CN(CC4CC4)C(=O)[C@@]3(Cc3ccccc3)[C@H]2C(=O)N1c1ccccc1`, the “activity change, negative = cytotoxicity” value was 0.041% (inactive).

In the case of `Cc1ccsc1/C=N/Nc1cccc(C(=O)O)c1`, the “activity change, negative = cytotoxicity” value is -7.18% (inactive).

Take `CC1(C(=O)N/N=C/c2ccc3c(c2)OCO3)CC1(Br)Br` (centres undefined): the “activity change, negative = cytotoxicity” value was 1.88% (inactive).

On to `CC1(C(=O)N/N=C/c2cc3c(cc2Br)OCO3)CC1(Br)Br` (centres undefined), for which the “activity change, negative = cytotoxicity” value was -5.08% (inactive).

In the case of `COc1cc(/C=N/NS(=O)(=O)c2ccc(C)cc2)ccc1OCc1ccc(C(=O)O)cc1`, the “activity change, negative = cytotoxicity” value was 4.25% (inactive).

With `CCCn1c(=S)[nH]c2cc(C(=O)N3CCCC(C(=O)OCC)C3)ccc2c1=O` (centres undefined), the “activity change, negative = cytotoxicity” value is -16.8% (inactive).
